Drawing on PubChem BioAssay AID1053175 (ICCB-Longwood Screening Facility, Harvard Medical School, 2014), this text covers OD600 absorbance for 90 compounds.

“And” between values parts separate entries of the source, which are not always exact repeats. Equal entries are not always repeated. The whole screen tested about 330,000 compounds, of which about 700 (0.21%) were called active. The sample as a whole holds a higher share of actives than the screen did. Unmarked numbers belong to inactive results.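 Rule for the calls: active = OD600 absorbance below the run mean of sample wells minus 3.6 SD, in any replicate (cut at about 0.56 in these data); inactive = the rest.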

A short description of the test: E. coli growth inhibition, primary screen, OD600 (AID 1053175). To be noted: Escherichia coli growth, OD600, 23 h; hits give low values.
Regarding `Cc1nnc(NN=Cc2ccccn2)[nH]c1=O`, the OD600 absorbance is 0.466 (active).

`CC1COc2ccccc2N1C(=O)c1ccc(F)cc1` (stereo not given): the OD600 absorbance was 0.65. Regarding `NC(CCCN1CCCCC1)=NO`, the OD600 absorbance was 0.705.

For the compound `CCCCCCn1cc(C(=O)O)c(=O)c2cc(F)c(N3CCCCC3)cc21`, the OD600 absorbance is 0.628. As for `CCNC1CC(C)S(=O)(=O)c2sc(S(N)(=O)=O)cc21` (stereo not given), the figure is 0.681. The same measure for `CNc1nc(C)nc(NN=Cc2ccccc2)n1`: 0.682; for `Cc1cccc(NC(=S)Nc2ccc3cn[nH]c3c2)c1`: 0.655; for `COc1cc(C=NNC(=O)c2ccc3nc[nH]c3c2)ccc1O`: 0.686. For the compound `Cc1ccc(-c2nn(-c3ccccc3)cc2C(=O)NC2CCC(O)CC2)cc1` (stereo not given), the OD600 absorbance was 0.658.

On to `OCCNc1nc(Nc2ccc(Cl)c(Cl)c2)nc2ccccc12`, for which the OD600 absorbance is 0.392 (active). As for `C=Cc1ccc(C2=CC(=O)CC(c3ccc(OC)cc3)C2)cc1` (stereo not given), the figure is 0.663; as for `CC1CC2OC(=O)[C@]3(C)C2C(OC3(C)O)[C@]2(C)C(=O)C=CC12` (stereo not given in full), 0.679; as for `CCc1c(Nc2ccccc2C)nc(N)[nH]c1=O`, 0.675.

Consider `CCNC(=S)NN=C(C)c1cc2ccccc2o1`, for which the OD600 absorbance is 0.669. Consider `[N-]=[N+]=NCC(Cc1ccccc1)N1CCN(Cc2ccccc2)CCC1=O` (stereo not given), for which the OD600 absorbance was 0.705. The same measure for `CCCOc1ccc(CNC(=S)NN=Cc2ccc([N+](=O)[O-])cc2)cc1`: 0.66. As for `CCOC(=O)c1ccc(-c2ccc(C=NNC(=O)CN(c3ccccc3Cl)S(C)(=O)=O)o2)cc1`, the figure is 0.728. As for `COc1ccc(OC)c(C=Nn2c(-c3n[nH]c4c3CCC4)n[nH]c2=S)c1`, the OD600 absorbance was 0.697. For the compound `O=C(NCC(F)(F)F)Nc1nnc(C(F)(F)F)s1`, the OD600 absorbance was 0.494 (active). The same measure for `CC(=NNC(=O)c1ccncc1)c1cc2ccccc2o1`: 0.717; for `S=c1[nH]nc(-c2ccncc2)n1N=Cc1ccccc1`: 0.705. On to `O=C1CCCC(=NNC(=O)c2cc(NS(=O)(=O)c3cccs3)cc(NS(=O)(=O)c3cccs3)c2)C1`, for which the OD600 absorbance is 0.669.

Consider `CC(/C=C/c1ccccc1)=NNc1nc(C)cc(C)n1`, for which the OD600 absorbance was 0.667.

On to `C#CCOc1ccc(C=NNC(=O)c2cccnc2)cc1OCC`, for which the OD600 absorbance was 0.679. As for `Cc1c(CN2CCC(CO)(CCOc3ccccc3)CC2)[nH]c2ccc(Cl)cc12`, the OD600 absorbance was 0.527 (active). `CC(C=NNC(=O)c1ccc2c(c1)OCO2)c1ccccc1` (stereo not given): the OD600 absorbance is 0.695. In the case of `CCn1c(C)nc2cc(C(=O)NN=C(C)c3ccc(N4CCOCC4)cc3)ccc21`, the OD600 absorbance is 0.666.

For the compound `O=C(O)c1cc(O)c2c(c1)C(C1c3cc(C(=O)O)cc(O)c3C(=O)c3c(OC4OC(CO)C(O)C(O)C4O)cccc31)c1cccc(OC3OC(CO)C(O)C(O)C3O)c1C2=O` (stereo not given), the OD600 absorbance was 0.667.

`O=C(O)c1csc(NN=Cc2ccc(Br)cc2)n1`: the OD600 absorbance was 0.677. As for `Cc1ccc(CN(Cc2cccnc2)C(=S)Nc2cccc(Cl)c2C)cc1`, the OD600 absorbance is 0.672. As for `CC(=NNC(=O)c1ccccc1[N+](=O)[O-])c1c(O)cc(C)oc1=O`, the OD600 absorbance is 0.635.

For `COC(=O)[C@]1(Cc2ccccc2)NC(c2ccc(-c3cc(C(C)=O)cs3)cc2)C2C(=O)N(C)C(=O)C21` (stereo not given in full), the OD600 absorbance is 0.738. For `Cc1nn(-c2ccccc2)c(C)c1C=Nn1c(-c2ccccc2Br)n[nH]c1=S`, the OD600 absorbance is 0.624. As to `Cc1cccc(C(=O)OCC(=O)NC(C)C2CC3CCC2C3)c1O` (stereo not given), the OD600 absorbance was 0.676. Take `Cc1nnc(NCCO)c2ccccc12`: the OD600 absorbance is 0.66. Take `O=C(NN=Cc1cccn1-c1cccc(C(=O)O)c1)Nc1ccccc1`: the OD600 absorbance was 0.627.

Take `O=C(CC=NOCc1ccc([N+](=O)[O-])cc1)Nc1ccc(Br)cc1`: the OD600 absorbance was 0.631. For the compound `Cc1occc1C(=O)NN=Cc1cccc2ccccc12`, the OD600 absorbance was 0.677. For `CC(=NNC(=O)c1ccc(F)cc1)c1ccccn1`, the OD600 absorbance is 0.506 (active).

`COc1ccc(C2C3C(=O)N(C(C)(C)C)C(=O)C3[C@]3(C)C(=O)N(c4cccc(C)c4)C(=O)N23)cc1` (stereo not given in full): the OD600 absorbance was 0.681. With `Cc1c(C=O)c2ccccc2n1CC(=O)O`, the OD600 absorbance is 0.701. On to `COC(=O)c1cc(C(=O)NC(C)C2CC3CCC2C3)cc([N+](=O)[O-])c1` (stereo not given), for which the OD600 absorbance was 0.52 (active). For `CSc1nsc(NC(=O)Nc2ccccc2)n1`, the OD600 absorbance was 0.445 (active). Regarding `CCn1cc(C(=O)NCCC(=O)NCCO)c(=O)c2cc3c(cc21)OCO3`, the OD600 absorbance is 0.65. With `CCOC(=O)C1C2COc3cc(OC)ccc3C2N2C(=O)N(c3cccc(F)c3)C(=O)[C@@]12C` (stereo not given in full), the OD600 absorbance was 0.694 and 0.697 and 0.645.

With `O=Cc1c(Nc2ccccc2Cl)nc2ccccn2c1=O`, the OD600 absorbance is 0.678. As for `O=C(NN=C/C(Br)=C\c1ccccc1)c1n[nH]c2c1CCC2`, the figure is 0.619. In the case of `CCN(CC)C(=O)c1[nH]cnc1C(=O)NC(Cc1ccccc1)C(=O)OC(C)(C)C` (stereo not given), the OD600 absorbance was 0.689. For `CCOC1OC(C(N)=O)=CC(c2ccccc2)C1CCCO` (stereo not given), the OD600 absorbance was 0.702 and 0.686.

On to `Cc1cccc(NC(=S)NC23CN4CN(CN(C4)C2)C3)c1`, for which the OD600 absorbance was 0.691. The same measure for `CC(C)(C)NC(=O)CCN(N=Cc1ccccc1F)C1=NS(=O)(=O)c2ccccc21`: 0.627; for `Fc1ccc(N2CCN(Cc3cnc(Oc4ccc(Br)cc4)s3)CC2)cc1`: 0.726. Take `O=C(NCc1ccccc1)C1=CC(c2ccccc2)CC(OCCCCO)O1` (stereo not given): the OD600 absorbance was 0.622. Consider `CC(C)C[C@H](NC(=O)Nc1cccc(C(F)(F)F)c1)C(=O)O`, for which the OD600 absorbance was 0.689. Regarding `CC(=O)NC(=S)Nc1ccc(NC(=S)NC(=O)c2ccc([N+](=O)[O-])cc2)cc1`, the OD600 absorbance was 0.699. Turning to `CC(C)(C)OC(=O)C1=C(CO)CS[C@@H]2[C@H](NC(=O)Cc3ccccc3)C(=O)N12`, the OD600 absorbance was 0.72.

`CC(=O)Oc1ccc(C(C)=NN2CCN(Cc3ccc(Cl)cc3)CC2)cc1`: the OD600 absorbance was 0.707. As to `CCOc1ccccc1C(=O)NN=Cc1coc2ccc(Cl)cc2c1=O`, the OD600 absorbance was 0.656. Regarding `CC(NC(=O)COc1ccc(C=NNC(=O)C(=O)Nc2ccccc2Br)cc1)c1ccccc1` (stereo not given), the OD600 absorbance was 0.788.

With `CCOC(=O)C1C2COc3cc(OC)ccc3C2N2C(=O)N(c3ccc(C(F)(F)F)cc3)C(=O)[C@@]12C` (stereo not given in full), the OD600 absorbance is 0.696 and 0.712.

For `O=C(NN=Cc1c[nH]c2ccccc12)c1ccc(O)c(O)c1`, the OD600 absorbance is 0.695.

Take `CC(C)(C)N1C(=O)C2C(c3ccc(Br)cc3)N3C(=O)N(c4ccccc4)C(=O)[C@@]3(Cc3ccccc3)C2C1=O` (stereo not given in full): the OD600 absorbance was 0.71.

`COC(=O)C1CC2CCC(O)CC2N1Cc1ccc(C(F)(F)F)cc1` (stereo not given): the OD600 absorbance is 0.627 and 0.652. For `CC(NC(=O)C(=O)NN=Cc1ccc(Cl)cc1)c1ccccc1` (stereo not given), the OD600 absorbance was 0.673. With `CC1CN(C(C)CO)C(=O)c2cc(NC(=O)Cn3cnnn3)ccc2OC1CN(C)Cc1ccc(Cl)c(Cl)c1` (stereo not given), the OD600 absorbance is 0.734. Consider `O=C(CCNS(=O)(=O)c1ccc(Br)cc1)NCC1CCCO1` (stereo not given), for which the OD600 absorbance is 0.66. The same measure for `CC1(C)CC2CC(C)(CN2C=Nc2sc3c(c2C#N)CC(C)(C)NC3(C)C)C1` (stereo not given): 0.649; for `CCn1cc(C(=O)NCCO)c(=O)c2cc(F)c(N3CCN(C)CC3)cc21`: 0.0485 (active); for `CC(C)CC(CSc1ccccc1)N1CCN(C)CCC1=O` (stereo not given): 0.708. On to `O=C(/C=C/c1ccc([N+](=O)[O-])o1)NNC(=O)c1ccc(F)cc1`, for which the OD600 absorbance is 0.428 (active).

As for `FC(F)(F)c1cccc(NC(=S)Nc2cccc(Cl)c2)c1`, the OD600 absorbance is 0.501 (active). Turning to `OCC1(CCOc2ccccc2)CCN(Cc2cn[nH]c2-c2ccccc2)CC1`, the OD600 absorbance is 0.675. Turning to `CCc1ccc(-c2nn(-c3ccccc3)cc2CSC(=N)N)cc1`, the OD600 absorbance is 0.201 (active). For the compound `CCCSc1ccc(C2N[C@@](CC(C)C)(C(=O)OC)C3C(=O)N(CC)C(=O)C23)cc1` (stereo not given in full), the OD600 absorbance was 0.649.

For the compound `CCc1ccc(-c2nn(-c3ccccc3C)cc2C(=O)N2CCN(C3CCS(=O)(=O)C3)CC2)cc1` (stereo not given), the OD600 absorbance is 0.66. The same measure for `CC1CN(C(=S)Nc2ccccc2F)CC(C)O1` (stereo not given): 0.662; for `CC=C(C)C(=O)NCCN1C2=NCC(C)N2CC1Cc1ccc(O)cc1` (stereo not given): 0.694. With `O=C(Nc1cccc(O)c1)c1ccc(C(=O)c2ccccc2)o1`, the OD600 absorbance is 0.71.

For `COc1c(N2CCN(C(=S)Nc3ccccc3F)C(C)C2)c(F)cc2c(=O)c(C(=O)O)cn(C3CC3)c12` (stereo not given), the OD600 absorbance is 0.071 (active). For the compound `c1ccc(N=C2N=C(Nc3ccccn3)c3ccccc32)nc1`, the OD600 absorbance was 0.705.

Regarding `O=C(NN=Cc1cccc2ccccc12)c1cccnc1`, the OD600 absorbance is 0.676. Take `Cc1cc([N+](=O)[O-])cc(C)c1OCC(=O)NN=Cc1ccc(OC(=O)c2ccccc2Br)cc1`: the OD600 absorbance was 0.708. The same measure for `COc1ccc(C(=O)NN=C(c2ccccc2)c2ccccn2)cc1`: 0.68; for `Cc1ccc(C(=O)N2C3CN(C)C(=O)[C@@]2(Cc2ccccc2)C2C(=O)N(C)C(=O)C32)cc1` (stereo not given in full): 0.672. For the compound `Cc1c(C(=O)NC(C)C2CC3CCC2C3)cccc1[N+](=O)[O-]` (stereo not given), the OD600 absorbance was 0.695. As for `Cc1ccc(C(=O)NN=Cc2c[nH]c3ccccc23)o1`, the figure is 0.69; as for `Fc1cccc(CCN2CCNCC2Cc2ccccc2)c1` (stereo not given), 0.658. For the compound `O=C(NN=Cc1ccoc1)c1ccc([N+](=O)[O-])cc1`, the OD600 absorbance is 0.694.

For `S=c1[nH]nc(-c2ccncc2)n1N=Cc1cccc2ccccc12`, the OD600 absorbance was 0.739. As for `COc1cccc(C=NNC(=O)CSc2cccc3cccnc23)c1`, the OD600 absorbance was 0.635.
